The results in this text go back to PubChem BioAssay (NCI).

The nature of test [1]: NCI Yeast Anticancer Drug Screen. Data for the rad50 strain (AID 155).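 Also: 0% = growth of vehicle-only cultures of the same strain.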 The note with it: S. cerevisiae rad50 strain growth inhibition, hits give high values. In short, it runs like this:
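Readout: growth inhibition relative to vehicle-treated cultures. Compound exposure was carried out in a genetically defined yeast strain deficient in DNA damage repair.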

Test [2] is described as follows: NCI Yeast Anticancer Drug Screen. Data for the mec2-1 strain (AID 157). The note with it: S. cerevisiae mec2-1 strain, hits give high values. In outline: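 Strain: mec2-1 (DNA repair/cell cycle alteration). Compound exposure, then growth measured; inhibition expressed relative to vehicle.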
A short description of test [3]: NCI Yeast Anticancer Drug Screen. Data for the sgs1 mgt1 strain (AID 161).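 Also: 0% = growth of cultures given vehicle only.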 Conditions: S. cerevisiae sgs1 mgt1 strain, hits give high values. In short, it runs like this:
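Genetically altered yeast, compound exposure, growth inhibition relative to vehicle.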

A short description of test [4]: NCI Yeast Anticancer Drug Screen. Data for the cln2 rad14 strain (AID 165).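 Also: 0% = growth equal to vehicle treated cultures.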 Conditions: S. cerevisiae cln2 rad14 strain, hits give high values. In short, it runs like this:
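Compounds are applied to the cln2 rad14 yeast strain, and growth is then compared with that of vehicle-treated cultures to give inhibition.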

Test [5] can be described thus: NCI Yeast Anticancer Drug Screen. Data for the bub3 strain (AID 167). Conditions: S. cerevisiae bub3 mutant strain, hits give high values. In short, it runs like this:
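Readout: yeast growth inhibition, expressed relative to vehicle-only wells. The test organism is a mutant strain from a panel with lesions in DNA repair or checkpoint genes.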

The nature of test [6]: NCI Yeast Anticancer Drug Screen. Data for the mlh1 rad18 strain (AID 175). Conditions: S. cerevisiae mlh1 rad18 strain growth inhibition, hits give high values. In outline:
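Read-out is yeast growth inhibition, calculated against vehicle-only controls. The compound was applied to a strain engineered with DNA damage repair alterations.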

[7] abbreviates: at 5.0 µM (retest, dose inferred, filed as 0.5).
[8] abbreviates: at 50.0 µM (retest, dose inferred, filed as 5.0).

Where “and” joins values, the source holds several entries; their conditions need not be identical. Equal entries are not always repeated. Compounds without any hit were thinned out: in the full panel of roughly 79,000, 15% have a hit. A number with no mark means an inactive call. Calls of active or inactive are those of the source. Rule as the data show it: active = growth inhibition above about 70%; inactive = the rest.

As to `CC1(C)OCC(COC(=O)C=[N+]=[N-])O1` (configuration not stated), the growth inhibition in test [1] (setting [7]) was 0%; in test [1] (setting [8]), -10%; in test [1] (at 50.0 µM), 2.75%; in test [2] (setting [7]) it was 0%; in test [2] (setting [8]), -7%; in test [2] (at 50.0 µM), 0.75%. The growth inhibition in test [3] (setting [7]) is 11%; in test [3] (setting [8]), -4%; in test [3] (at 50.0 µM), -7.5%; in test [4] (setting [7]), -3%; in test [4] (setting [8]), -14%; in test [4] (at 50.0 µM), -6.95%. The growth inhibition in test [5] (setting [7]) is 2%; in test [5] (setting [8]) it was -3%; in test [5] (at 50.0 µM), -2.25%; in test [6] (setting [7]), -2%; in test [6] (setting [8]) it was -14%; in test [6] (at 50.0 µM), 42.5%.
For the compound `C[CH2][Sn]([CH2]C)([CH2]C)[O]C(=O)CO`, the growth inhibition in test [1] (setting [7]) was 9%; in test [1] (setting [8]), 98% (active); in test [1] (at 50.0 µM) it was 82.2% (active); in test [2] (setting [7]) it was 10%; in test [2] (setting [8]) it was 99% (active); in test [2] (at 50.0 µM) it was 87% (active). Further, the growth inhibition in test [3] (setting [7]) is 17%; in test [3] (setting [8]), 98% (active); in test [3] (at 50.0 µM), 86.6% (active); in test [4] (setting [7]), -11%; in test [4] (setting [8]) it was 93% (active); in test [4] (at 50.0 µM) it was 55.4%. Also, the growth inhibition in test [5] (setting [7]) is 7%; in test [5] (setting [8]), 98% (active); in test [5] (at 50.0 µM) it was 86.8% (active); in test [6] (setting [7]) it was 12%; in test [6] (setting [8]), 98% (active); in test [6] (at 50.0 µM), 84.9% (active).
Regarding `O=C(O)c1ccccc1[Se][Se]c1ccccc1C(=O)O`, the growth inhibition in test [1] (setting [7]) was 50%; in test [1] (setting [8]) it was 73% (active); in test [1] (at 50.0 µM), 21.1%; in test [2] (setting [7]), 26%; in test [2] (setting [8]) it was 56%; in test [2] (at 50.0 µM), 10.8%. The growth inhibition in test [3] (setting [7]) was 53%; in test [3] (setting [8]), 67%; in test [3] (at 50.0 µM), 15.9%; in test [4] (setting [7]) it was 31%; in test [4] (setting [8]) it was 46%; in test [4] (at 50.0 µM), 8.05%. Also, the growth inhibition in test [5] (setting [7]) was 49%; in test [5] (setting [8]), 70% (active); in test [5] (at 50.0 µM), 34.1%; in test [6] (setting [7]), 56%; in test [6] (setting [8]), 74% (active); in test [6] (at 50.0 µM), 74.5% (active).
On to `COc1cc(CC(=O)N2CC2)cc(OC)c1OC`, for which the growth inhibition in test [1] (setting [7]) is -6%; in test [1] (setting [8]) it was -1%; in test [1] (at 50.0 µM) it was 7.85%; in test [2] (setting [7]) it was 0%; in test [2] (setting [8]), 8%; in test [2] (at 50.0 µM), -3.1%. Besides, the growth inhibition is -6% in test [3] (setting [7]); 2% in test [3] (setting [8]); -13.6% in test [3] (at 50.0 µM); -7% in test [4] (setting [7]); -3% in test [4] (setting [8]); 39.4% in test [4] (at 50.0 µM). The growth inhibition in test [5] (setting [7]) is -5%; in test [5] (setting [8]), -1%; in test [5] (at 50.0 µM), 13.9%; in test [6] (setting [7]), -2%; in test [6] (setting [8]), -8%; in test [6] (at 50.0 µM), -13.8%.
For `Nc1ccc(Cl)cc1C(=O)c1ccccc1Cl`, the growth inhibition in test [1] (setting [7]) was -3%; in test [1] (setting [8]), 99% (active); in test [1] (at 50.0 µM), 97.4% (active); in test [2] (setting [7]) it was -3%; in test [2] (setting [8]) it was 99% (active); in test [2] (at 50.0 µM) it was 97.2% (active). Also, the growth inhibition in test [3] (setting [7]) is -2%; in test [3] (setting [8]), 99% (active); in test [3] (at 50.0 µM), 97.5% (active); in test [4] (setting [7]), -9%; in test [4] (setting [8]), 98% (active); in test [4] (at 50.0 µM) it was 80.8% (active). Moreover, the growth inhibition in test [5] (setting [7]) was -12%; in test [5] (setting [8]), 99% (active); in test [5] (at 50.0 µM), 87.5% (active); in test [6] (setting [7]) it was -1%; in test [6] (setting [8]), 99% (active); in test [6] (at 50.0 µM), 96.8% (active).
As for `CNC(=O)Oc1ccccc1/C=N\Sc1ccc(Cl)cc1`, the growth inhibition is -2% in test [1] (setting [7]); 21% in test [1] (setting [8]); 97.2% (active) in test [1] (at 50.0 µM); 1% in test [2] (setting [7]); 21% in test [2] (setting [8]); 99% (active) in test [2] (at 50.0 µM). The growth inhibition in test [3] (setting [7]) is 3%; in test [3] (setting [8]), 43%; in test [3] (at 50.0 µM) it was 98.9% (active); in test [4] (setting [7]) it was -4%; in test [4] (setting [8]), 10%; in test [4] (at 50.0 µM), 82.8% (active). The growth inhibition in test [5] (setting [7]) is -4%; in test [5] (setting [8]) it was 6%; in test [5] (at 50.0 µM), 98.6% (active); in test [6] (setting [7]), -2%; in test [6] (setting [8]) it was 35%; in test [6] (at 50.0 µM), 99.2% (active).
Turning to `CCOP(=O)(CP(=O)(OCC)OCC)OCC.[Cl][Sn]([Cl])([c]1ccccc1)[c]1ccccc1`, the growth inhibition in test [1] (setting [7]) was 11%; in test [1] (setting [8]) it was 99% (active); in test [1] (at 50.0 µM), 98.8% (active); in test [2] (setting [7]), -4%; in test [2] (setting [8]), 99% (active); in test [2] (at 50.0 µM), 98.9% (active). Further, the growth inhibition was 7% in test [3] (setting [7]); 97% (active) in test [3] (setting [8]); 99.1% (active) in test [3] (at 50.0 µM); 7% in test [4] (setting [7]); 96% (active) in test [4] (setting [8]); 98.1% (active) in test [4] (at 50.0 µM). Further, the growth inhibition in test [5] (setting [7]) was 19%; in test [5] (setting [8]), 98% (active); in test [5] (at 50.0 µM), 97.8% (active); in test [6] (setting [7]), 1%; in test [6] (setting [8]), 98% (active); in test [6] (at 50.0 µM), 99% (active).
In the case of `CCCCN1C(=O)C2C(C1=O)C1(Cl)C(Cl)=C(Cl)C2(Cl)C1(Cl)Cl` (configuration not stated), the growth inhibition in test [1] (setting [7]) was 17%; in test [1] (setting [8]) it was 98% (active); in test [1] (at 50.0 µM), 95.3% (active); in test [2] (setting [7]), 17%; in test [2] (setting [8]), 99% (active); in test [2] (at 50.0 µM) it was 96% (active). The growth inhibition in test [3] (setting [7]) was 11%; in test [3] (setting [8]), 98% (active); in test [3] (at 50.0 µM) it was 98.9% (active); in test [4] (setting [7]), 13%; in test [4] (setting [8]), 98% (active); in test [4] (at 50.0 µM) it was 99% (active). Further, the growth inhibition in test [5] (setting [7]) is 3%; in test [5] (setting [8]) it was 98% (active); in test [5] (at 50.0 µM), 76.5% (active); in test [6] (setting [7]), 21%; in test [6] (setting [8]), 98% (active); in test [6] (at 50.0 µM) it was 76.7% (active).
For `O=C(CBr)OCc1ccccc1`, the growth inhibition was 96% (active) and 98% (active) in test [1] (setting [7]); 99% (active) in test [1] (setting [8]); 99.5% (active) in test [1] (at 50.0 µM); 98% (active) and 99% (active) in test [2] (setting [7]); 99% (active) and 100% (active) in test [2] (setting [8]); 99.8% (active) in test [2] (at 50.0 µM). For the same compound, the growth inhibition in test [3] (setting [7]) was 97% (active) and 100% (active); in test [3] (setting [8]), 99% (active) and 100% (active); in test [3] (at 50.0 µM), 99.7% (active); in test [4] (setting [7]) it was 84% (active) and 93% (active); in test [4] (setting [8]) it was 99% (active); in test [4] (at 50.0 µM) it was 99.4% (active). In addition, the growth inhibition in test [5] (setting [7]) was 97% (active) and 99% (active); in test [5] (setting [8]), 99% (active); in test [5] (at 50.0 µM), 99.4% (active); in test [6] (setting [7]), 99% (active); in test [6] (setting [8]) it was 99% (active); in test [6] (at 50.0 µM) it was 99.4% (active).
